The structures appear in SMILES notation. The campaign covered roughly 320,000 compounds. About 3,300 (1%) were called active. Only a selection was taken, and actives are over-represented in it overall. Unmarked numbers belong to inactive results.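 How the source made its calls: active means every valid replicate shows activation above 250% relative to neutral control wells; inactive means the rest, any valid replicate at or below 250%.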

This assay is described as follows: yeast Mot1-301 growth rescue at high temperature, primary screen, SUMOylation pathway inhibitor project, S. cerevisiae, ATP luminescence, 38.5C (AID 2716).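 Further: OY570 slx delta 5 strain wells were the positive control but not used for scaling.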 The conditions noted are these: S. cerevisiae Mot1-301 growth rescue, at 18.8 µM, active compounds read high, percent above DMSO median, 100 means doubled.
Regarding `O=C(Nc1ccccc1)Nc1ccc(C(F)(F)F)cn1`, the growth rescue was -19.3%.
In the case of `CCc1cc2c(=O)c(-c3ccc(F)cc3)c(C(F)(F)F)oc2cc1OCC(=O)O`, the growth rescue is 807% (active).
The same measure for `COc1ccc(/C=N/OCc2ccccc2C#N)c(OC)c1`: 31.4%; for `CCC(=C/c1sc2ccc3ccccc3c2[n+]1C)/C=C1\Sc2ccc3ccccc3c2N1C`: 6.07%; for `CCCCNC(=O)c1ccccc1NC(=O)c1ccccc1N(C)S(C)(=O)=O`: -4.15%.
As for `O=C(NCc1ccccc1Cl)c1ccc2c(=O)n(CC3CCCO3)c(=S)[nH]c2c1` (stereo unspecified), the growth rescue is -7.73%.
For the molecule `CNC(=O)/C(C#N)=C/c1c(F)cccc1Cl`, the growth rescue is -36.4%.
Regarding `C/C(CC(C)C)=N\Oc1nc(C)cc(C)n1`, the growth rescue is -10.5%.
In the case of `Cc1cc(C)cc(C(=O)NC2C(=O)N3C(C(=O)O)=C(CSc4nnc(C)s4)CSC23)c1` (stereo unspecified) it was -7.63%; in that of `CCOc1ccc(-c2cn(S(=O)(=O)c3cccc4nsnc34)nc2N)cc1`, 8.29%; in that of `NS(=O)(=O)c1ccc(CNC(=S)NC(=O)c2ccco2)cc1`, -10.3%.
Turning to `COc1ccc(CNS(=O)(=O)c2ccc(NC(=O)N3CCCCC3)cc2)cc1`, the growth rescue was 1.4%.
With `COc1cccc(OC)c1C(=O)Nc1ccc(Cc2ccncc2)cc1`, the growth rescue was 12.2%.
Turning to `CC(=O)N1CCN(S(=O)(=O)c2c(F)cc(F)c(Cl)c2F)CC1`, the growth rescue is 9.01%.
In the case of `Cc1ccc(NC(=O)N2CCC(O)(c3cccnc3)CC2)cc1` it was 356% (active); in that of `CCSC(C)CC1C/C(=N/O)c2c(C)noc2C1` (stereo unspecified), 5.53%.
On to `C[C@H](CO)N1C[C@H](C)[C@@H](CN(C)C(=O)NC2CCCCC2)Oc2ccc(NC(=O)c3ccncc3)cc2C1=O`, for which the growth rescue was -1.03%.
Consider `O=c1c2c(-c3ccccc3)ccnc2[nH]n1-c1ccccc1`, for which the growth rescue is -10.9%.
In the case of `O=C(Nc1ccccn1)C1CCN(S(=O)(=O)c2ccccc2)CC1` it was -0.505%; in that of `COC(=O)c1cc(NC(=O)CC2C(=O)NCCN2C(=O)c2ccc(F)cc2)cc(C(=O)OC)c1` (stereo unspecified), 8.77%.
`O=C(Nc1nccs1)C1CCN(S(=O)(=O)c2ccc(Cl)c(C(F)(F)F)c2)CC1`: the growth rescue was 639% (active).
The same measure for `Cc1cc(=O)n2nc(N3CCCC(C(=O)NCc4ccc(Cl)cc4)C3)sc2n1` (stereo unspecified): 7.79%; for `O=C(NCCc1nnc2ccc(SCC(=O)N3CCOCC3)nn12)c1ccccc1`: -18.2%.
On to `CCCCNC(=O)CSc1nc2n[nH]c(C)c2c(=N)n1-c1cccc(Cl)c1C`, for which the growth rescue is -7.38%.
As for `CCC(C)(C)NC(=O)C(c1ccc(OC)cc1)N(C(=O)CCC(=O)Nc1cc(C)on1)c1ccc(OC)cc1OC` (stereo unspecified), the growth rescue is -19.3%.
In the case of `CC(Oc1ccccc1[N+](=O)[O-])C(=O)N/N=C/c1ccoc1` (stereo unspecified) it was 547% (active); in that of `Cc1cccc(NC(=S)N(CCN(C)C)C(C)c2ccco2)c1` (stereo unspecified), 58.7%; in that of `CCOC(=O)c1c(C)nn(-c2ncccc2NC(=O)CCC(=O)O)c1C`, -17.7%.
In the case of `CCOc1ccc(CN2CCNC(=O)C2CC(=O)NCCCC2CCCC2)cc1` (stereo unspecified) it was 3.84%.
For the molecule `CCCCCCC(=O)N(O)C1CC(=O)N(c2ccccc2)C1=O` (stereo unspecified), the growth rescue was 321% (active).
The same measure for `Cc1ccc(S(=O)(=O)CC(=O)Nc2c(C)n(C)n(-c3ccccc3)c2=O)cc1`: -28%; for `Cc1ccc(OC(=O)c2c(C)nn(-c3ccccc3)c2C)cc1`: -15.1%.
Turning to `COc1cccc(/C=N\Nc2nncc(-c3ccccc3)n2)c1`, the growth rescue was -1.53%.
As to `COc1cc(CNCc2ccc3c(c2)OCO3)c([N+](=O)[O-])cc1OC`, the growth rescue was 1080% (active).
Take `C=CCC(Nc1ccccc1)c1cccc(OC)c1OC` (stereo unspecified): the growth rescue is -16.1%.
As for `COc1ccc(N(CCC(=O)NCCc2ccccc2)S(=O)(=O)c2ccc(C)cc2C)cc1`, the growth rescue is -11.2%.
As for `COc1ccc(/C=C(\C#N)C(=O)NCCCn2ccnc2)cc1`, the growth rescue is 429% (active).
Consider `CCOc1ccc(/C=N/Nc2nncc(-c3ccccc3)n2)cc1OC`, for which the growth rescue was 999% (active).
In the case of `CCC(C)[C@H]1COCCS(=O)(=O)N1Cc1ccc(C)cc1` (stereo partly specified) it was 881% (active).
The same measure for `CCOC(=O)c1ccc(NC(=S)N2CCN(c3ccccn3)CC2)cc1`: 4.51%.
In the case of `O=C(NC1CCN(C(=S)NCc2ccco2)CC1)c1ccc(F)cc1` it was -3%; in that of `COc1ccc(S(=O)(=O)n2cnc3ccccc32)c(C)c1`, -3.94%.
`COC(=O)c1ccc(C(NC(=O)OCc2ccccc2)/C(F)=C/[C@@H](C)C(=O)O)cc1` (stereo partly specified): the growth rescue was -2.48%.
As for `Cc1ccccc1CN1CCNC(=O)C1CC(=O)NCCC1=CCCCC1` (stereo unspecified), the growth rescue is -4.34%.
Turning to `CC(C)c1ccc(S(=O)(=O)NC2CCCC2)cc1`, the growth rescue is 306%.
In the case of `COc1cccc(NC(=O)c2nn(C34CC5CC(CC(C5)C3)C4)cc2[N+](=O)[O-])c1` it was 384% (active).
Turning to `N#CC(C#N)=CN=c1ccn(Cc2ccc(Cl)cc2Cl)cc1`, the growth rescue is 813% (active).
The same measure for `O=C(NCCCN1CCOCC1)c1cn(-c2ccccc2)nc1-c1ccc(F)cc1`: -27.9%.
The same measure for `CCOC(=O)C1(Cc2cccc(OC)c2)CCN(C(C)COC)CC1` (stereo unspecified): 9.8%; for `CC(C)N(C(=O)CSc1nc(COc2ccccc2)nc2ccccc12)C(C)C`: -2%.
On to `N#CCc1ccc(OC(=O)c2cccnc2)cc1`, for which the growth rescue was 9.1%.
The same measure for `CCn1c(SCC(=O)N/N=C/C=C/c2ccccc2[N+](=O)[O-])nnc1-c1ccccc1`: -1.22%; for `COc1ccc(NC(=O)Cn2c(-c3ccc(OC)cc3)cn(-c3ccc(C)cc3)c2=O)cc1`: 259%.
For `Cc1ccc2c(c1)N(CC(=O)NCC1CCCO1)C(=O)CO2` (stereo unspecified), the growth rescue is 346% (active).
In the case of `COc1ccccc1/C=C/C(=O)NC1CC2CCC1C2` (stereo unspecified) it was -19.4%.
On to `Cc1ccc(NC(=O)CSc2nnc(CNC(=O)c3ccccc3F)o2)cc1`, for which the growth rescue was 3.58%.
In the case of `O=S1(=O)CC/C(=N\Nc2ccc(F)cc2)c2ccsc21`, the growth rescue is 423% (active).
The same measure for `CCOC(=O)CCCCCC(=O)Nc1ccc2c(c1)CC(=O)N([C@@H](C)CO)C[C@H](C)[C@@H](CN(C)Cc1ccccc1)O2`: -3.38%.
In the case of `O=C(CSc1nnc(-c2ccncc2)o1)Nc1cccc(Cl)c1` it was -11.5%; in that of `Cn1c(=O)c2c(SCC(=O)NCC3CCCO3)nc(CC(C)(C)C)nc2n(C)c1=O` (stereo unspecified), 4.63%; in that of `CCc1ccccc1S(=O)(=O)Cc1ccc(C(=O)NCCc2ccccc2)o1`, -2.78%.
As for `COc1ccccc1OC(C)C(=O)Nc1ccc(S(=O)(=O)Nc2nccs2)cc1` (stereo unspecified), the growth rescue was 7.27%.
Consider `COc1ccc(CCNC(=O)Cc2ccc(C)cc2)cc1OC`, for which the growth rescue is 102%.
In the case of `COc1c(C)cc(C(=O)C2CCCN(S(=O)(=O)c3c(C)noc3C)C2)cc1C` (stereo unspecified) it was -5.92%; in that of `CCC(C)NC(=O)c1cc(Cl)ccc1OC` (stereo unspecified), 1740%.
The same measure for `CCCCC1=CC2=CC(=O)C(C)(OC(=O)CC)C(=O)C2=CN1CCCOC(C)C` (stereo unspecified): 499% (active); for `O=C(Nc1ccc(S(=O)(=O)Nc2ncccn2)cc1)C12CC3CC(CC(C3)C1)C2`: 35.6%; for `[O-][n+]1ccc(OCc2ccccc2)cc1`: -10%.
In the case of `CSc1nc(N(C)NC(=O)c2cccc(C)c2)c2ccccc2n1` it was -1.55%.
As to `Cc1ccc(S(=O)(=O)N(CC(=O)NCCSC2CCCCC2)c2ccccc2F)cc1`, the growth rescue is 1.9%.
In the case of `Cc1nnc(SCc2cc(=O)[nH]c(N3CCN(Cc4ccccc4)CC3)n2)s1` it was 18.3%.
As to `Cc1sc2nc(CSCC(=O)NC3CCCCC3)[nH]c(=O)c2c1C`, the growth rescue was 345% (active).
As to `COc1ccc(C(C#N)(CC(=O)O)c2cnccn2)cc1OC` (stereo unspecified), the growth rescue was -15.4%.
The same measure for `CCn1cc(CN2CCN(CC(C)(C)C)C(CCO)C2)c2ccccc21` (stereo unspecified): 2.63%; for `Cc1ccccc1-c1nc(CS(=O)(=O)CC(=O)NC(C)c2ccccc2)c(C)o1` (stereo unspecified): 5.04%; for `CC(OC(=O)c1ccc(Cl)cc1O)C(=O)NCCC1=CCCCC1` (stereo unspecified): 17.1%.
For `Cc1nc2ccc(C(=O)N(C)CC3CCCN(CCc4ccc(Cl)cc4)C3)cc2[nH]1` (stereo unspecified), the growth rescue is 3.97%.
The same measure for `COc1ccc(OCc2cn3c(C)cc(C)nc3n2)cc1`: 1.72%; for `COc1ccc(C2CC(=O)Nc3sc(=N)c4c(N)c(C#N)c(N)nc4c32)cc1OC` (stereo unspecified): -31.5%.
The same measure for `COc1ccccc1N1CCN(C(=O)C(=O)N/N=C/c2ccccc2F)CC1`: 490% (active).
Take `CCN(CC)C(=O)CSC(Nc1cccc(F)c1)=C(C#N)C#N`: the growth rescue is 643% (active).
Regarding `Cc1ccc2c(c1)N(CC(=O)N1CCCC(C)C1)C(=O)CO2` (stereo unspecified), the growth rescue was 1.32%.
The same measure for `FC(F)(F)c1cccc(NC(=S)Nc2cccc(Cl)c2)c1`: 2.73%; for `CC1CCCCN1C(=O)Cn1c(=O)oc2cc(S(=O)(=O)N3CCCCC3)ccc21` (stereo unspecified): 12%.
In the case of `Cc1cccc(C)c1NC(=O)N1CC(C)OC(C)C1` (stereo unspecified) it was -5.77%; in that of `C=C(Cl)COC(=O)C1C2C=CC(C2)C1C(=O)O` (stereo unspecified), 885% (active); in that of `Cc1cc(C)cc(Oc2nc3c(C)cccn3c(=O)c2/C=C(\C#N)C(=O)NC2CCS(=O)(=O)C2)c1` (stereo unspecified), -14%.
The same measure for `CCOc1ccc(OCC(=O)OC(C)C(=O)NC2CCCCC2C)cc1` (stereo unspecified): 4.11%; for `CCCSc1nc2c(c(=O)n(C)c(=O)n2C)n1Cc1ccc(C)cc1`: -26.2%; for `O=c1c2cc([N+](=O)[O-])ccc2nc2n1CCC2`: 12%.
Consider `CCN(CC)CCCNC(=O)c1cc2c(=O)[nH]c3ccc(C)cc3c2s1`, for which the growth rescue is 6.48%.

These data come from PubChem BioAssay AID2716 (Broad Institute, 2010).
